Data reported in the supplement of paper PMC10503962.

test system: Trichuris muris adult worms; test: mean motility score (Paragon pixel variance) of adult worms (arbitrary units); higher = more motile worms, i.e. less anthelmintic effect; extreme values may be limits of the assay; conditions: 100 µM; 24 h
Method in brief: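 Single adult Trichuris muris worms, recovered from infected NOD SCID mice, were exposed to drug at 100 μM (1% v/v DMSO) in 100 μL RPMI-1640 with antibiotics in 96-well plates for 24 h at 37°C and 5% CO2. The plates were then filmed on an automated phenotyping platform. The motility score was calculated through Paragon pixel-variance analysis and averaged across replicate wells, with three worms in three wells per drug on three separate occasions.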

| SMILES | mean motility score |
| --- | --- |
| Nc1ccc(S(=O)(=O)NC(=O)c2ccccc2)cc1 [sulfabenzamide] | 4050 |
| CCOC(=O)[C@H](CCc1ccccc1)N[C@H]1CCc2ccccc2N(CC(=O)O)C1=O.Cl [benazepril hydrochloride] | 2030 |
| Clc1ccc2c(c1)C(N1CCNCC1)=Nc1ccccc1O2 [amoxapine] | 804 |
| Cc1ccc(C(=O)Nc2ccc(CN3CCN(C)CC3)c(C(F)(F)F)c2)cc1C#Cc1cnc2cccnn12 [ponatinib] | 1760 |
| Oc1ncnc2[nH]ncc12 [allopurinol] | 4000 |
| CCOC(=O)C1=C(COCCN)NC(C)=C(C(=O)OC)C1c1ccccc1Cl (stereo not drawn) [amlodipine] | 8.67 |
| CCOc1cc(CC(=O)N[C@@H](CC(C)C)c2ccccc2N2CCCCC2)ccc1C(=O)O [repaglinide] | 268 |
| NCC[C@H](O)C(=O)N[C@@H]1C[C@H](N)[C@@H](O[C@H]2O[C@H](CN)[C@@H](O)[C@H](O)[C@H]2O)[C@H](O)[C@H]1O[C@H]1O[C@H](CO)[C@@H](O)[C@H](N)[C@H]1O.O=S(=O)(O)O [amikacin sulfate] | 3880 |
| COCCCC/C(=N\OCCN)c1ccc(C(F)(F)F)cc1 [fluvoxamine] | 2670 |
| CCCCOc1ccc(OCCCN2CCOCC2)cc1.Cl [pramoxine hydrochloride] | 1260 |
| CN(Cc1cnc2nc(N)nc(N)c2n1)c1ccc(C(=O)N[C@@H](CCC(=O)O)C(=O)O)cc1 [methotrexate] | 3700 |
| CN1CCN(CC/C=C2/c3ccccc3Sc3ccc(S(=O)(=O)N(C)C)cc32)CC1 [thiothixene] | 1030 |
| c1ccc(-c2ccc(C(c3ccccc3)n3ccnc3)cc2)cc1 (stereo not drawn) [bifonazole] | 20 |
| CCCCc1oc2ccccc2c1C(=O)c1cc(I)c(OCCN(CC)CC)c(I)c1 [amiodarone] | 2080 |
| CC/C(=C(\c1ccccc1)c1ccc(OCCN(C)C)cc1)c1ccccc1 [tamoxifen] | 165 |
| C#C[C@]1(O)CC[C@H]2[C@@H]3CCC4=CC(=O)CC[C@@H]4[C@H]3CC[C@@]21CC [levonorgestrel] | 3390 |
| Cc1nc(Nc2ncc(C(=O)Nc3c(C)cccc3Cl)s2)cc(N2CCN(CCO)CC2)n1 [dasatinib] | 1190 |
| CC(C)(C)NCC(O)c1ccc(O)c(CO)c1.O=S(=O)(O)O (stereo not drawn) [albuterol sulfate] | 1690 |
| Nc1nnc(-c2cccc(Cl)c2Cl)c(N)n1 [lamotrigine] | 2280 |

| SMILES | mean motility score |
| --- | --- |
| COc1cc2nc(N(C)CCCNC(=O)C3CCCO3)nc(N)c2cc1OC (stereo not drawn) [alfuzosin] | 2420 |
| OCC(S)CS (stereo not drawn) [dimercaprol] | 1550 |
| CC1=CC(=O)c2ccccc2C1=O [menadione] | 361 |
| COc1ccccc1N1CCN(CC(O)COc2cccc3ccccc23)CC1 (stereo not drawn) [naftopidil] | 3040 |
| Cc1nc(O)c(C#N)cc1-c1ccncc1 [milrinone] | 4250 |
| CN1CCN(CCOc2cc(OC3CCOCC3)c3c(Nc4c(Cl)ccc5c4OCO5)ncnc3c2)CC1 [saracatinib] | 1640 |
| COc1ccccc1O [guaiacol] | 2150 |
| Cc1ccc(C)c(OCCCC(C)(C)C(=O)O)c1 [gemfibrozil] | 3280 |
| CO[C@@]1(NC(=O)CSCC#N)C(=O)N2C(C(=O)[O-])=C(CSc3nnnn3C)CS[C@@H]21.[Na+] [cefmetazole sodium] | 2040 |
| Nc1ccc(C(=O)O)c(O)c1 [aminosalicylic acid] | 4450 |
| C=CC[C@@H]1/C=C(\C)C[C@H](C)C[C@H](OC)[C@H]2O[C@@](O)(C(=O)C(=O)N3CCCC[C@H]3C(=O)O[C@H](/C(C)=C/[C@@H]3CC[C@@H](O)[C@H](OC)C3)[C@H](C)[C@@H](O)CC1=O)[C@H](C)C[C@@H]2OC [tacrolimus] | 0 |
| Cc1c(-c2ccccc2)oc2c(C(=O)OCCN3CCCCC3)cccc2c1=O [flavoxate] | 4070 |
| COc1ccc2cc([C@@H](C)C(=O)O)ccc2c1 [(R)-naproxen] | 1390 |
| CC(C)(F)C[C@H](N[C@@H](c1ccc(-c2ccc(S(C)(=O)=O)cc2)cc1)C(F)(F)F)C(=O)NC1(C#N)CC1 [odanacatib] | 3560 |
| COC(=O)C1=C(C)NC(C)=C(C(=O)OC)C1c1ccccc1[N+](=O)[O-] [nifedipine] | 1260 |
| Cn1cnc2c(F)c(Nc3ccc(Br)cc3Cl)c(C(=O)NOCCO)cc21 [selumetinib] | 3500 |
| COc1ccc(-c2ccc3cc(C(=O)O)ccc3c2)cc1C12CC3CC(CC(C3)C1)C2 [adapalene] | 3410 |
| CCOC(=O)[C@H](CCc1ccccc1)N[C@@H](C)C(=O)N1Cc2cc(OC)c(OC)cc2C[C@H]1C(=O)O.Cl [moexipril hydrochloride] | 3680 |
| NC(=O)c1ncn([C@@H]2O[C@H](CO)[C@@H](O)[C@H]2O)c1O [mizoribine] | 2990 |
